The list is not random: actives were taken first. Their share in the collection is about 1.4%.
ERK EGF block: qHTS Assay for Inhibitors of the ERK Signaling Pathway using a Homogeneous Screening Assay; Stimulation with EGF. HEK293-V1b, EGF-stimulated phospho-ERK AlphaScreen. Potency, µM (series often up to 11.5 µM), for inactives: at the highest dose activity change, negative = inhibition, most hits filed as inhibitors. hit rate 0.41% among 130,000. AID 1454, 2008;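 note: potency is the fitted concentration of half-maximal effect; plate controls were stimulated vehicle wells for no effect and unstimulated vehicle basal for full effect; nearly all actives have a fitted effect of over 55% in size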
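After overnight plating in 1% FBS, HEK293-V1b cells received test compound for half an hour, then a 5 min pulse of EGF (25 nM); ERK phosphorylation in lysates was read by bead-based AlphaScreen.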
HttQ103 aggreg: qHTS Multiplex Assay to Identify Dual Action Probes in a Cell Model of Huntington: Aggregate Formation (GFP); PC12 HttQ103-GFP aggregates, Acumen cytometry, 40 h; Potency, µM (doses to about 46.1 µM), inactives show at the top dose activity change, negative = inhibition, usual class: inhibitors; hit rate 1.1% among 220,000; note: potency is the fitted concentration of half-maximal effect; % is set by controls: 0 for no effect and ±100 for the full control effect; nearly all actives have a fitted effect of over 60% in size
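Compounds (qHTS titration) were added to PC12 cells expressing an ecdysone-driven HTT exon 1 Q103–GFP fusion after induction with 100 nM tebufenozide. Aggregate formation was measured as GFP objects in cell lysates.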
HTT ATP protect: qHTS Multiplex Assay to Identify Dual Action Probes in a Cell Model of Huntington: Cytoprotection (ATP). PC12 HTT-Q103 induced, cytoprotection, ATP luminescence, 40 h. Potency, µM (titrated, usually from 56.4 µM), inactives show cytoprotection (ATP increase), actives largely listed as activators. hit rate 0.14% among 230,000; note: potency is the fitted concentration of half-maximal effect; % of control where 0% means no effect; nearly all actives have a fitted effect of over 45% in size
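Compounds were screened for protection of PC12 cells against cell death after tebufenozide induction (100 nM final) of mutant Huntingtin exon 1 (Q103) fused to GFP.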
ERK pERK EGF: Confirmation Concentration-Response Assay for Inhibitors of the ERK Signaling Pathway using a Homogeneous Screening Assay; Stimulation with EGF; shares compounds with ERK EGF block; HEK293 EGF-stimulated ERK phosphorylation, AlphaScreen; Potency, µM (doses to about 57.5 µM), for inactives: at the highest dose activity change, negative = inhibition, usual class: inhibitors; hit rate 60% among 60
cRaf kinase inh: Assay for Inhibitors of the ERK Signaling Pathway using a Homogeneous Screening Assay: c-Raf Inhibition; shares compounds with ERK EGF block; c-Raf kinase inhibition, homogeneous biochemical assay; activity change, negative = inhibition, % at 76.9 µM; 70 tested, under 10 active; AID 1728, 2009
MEK1 kinase inh: Assay for Inhibitors of the ERK Signaling Pathway using a Homogeneous Screening Assay: MEK Inhibition; homogeneous MEK kinase activity assay, ERK pathway; Potency, µM (highest dose often 76.9 µM), inactives show at the highest dose activity change, negative = inhibition, actives largely listed as inhibitors; 70 tested, under 10 active; shares compounds with ERK EGF block
Active calls of the source: *; u = inconclusive; x = not tested or not shown; ! = not confirmed by another sample; [ ] = remark or other dose. Calls come from the whole dose curve; as a rule, active = well fitted curve in the direction sought with a large enough effect; inconclusive = small, poorly fitted or top-dose-only effect, or another doubt; inactive = no such curve, though single readings can be large; an effect the other way counts as inactive or inconclusive.

SMILES | ERK EGF block | HttQ103 aggreg | HTT ATP protect | others
O=C(O)c1cc[c]([Hg][S]c2ncnc3nc[nH]c23)cc1 | x | x | -76%[10 µM]
CC(C)=CCCC1(C)C=Cc2c(O)c3c(c(CC=C(C)C)c2O1)OC12C(CC4CC1C(C)(C)OC2(C/C=C(/C)C(=O)O)C4O)C3=O (stereo unspecified) | u | x | 3.2µM*
C[C@H](N)c1cccc(Cl)c1Cl | x | x | -8%[1.9 µM]
CO[C@@H]1CC=C2CCN3CCC4=C(CC(=O)OC4)[C@]23C1 | x | x | 13%[1.9 µM]
CCN1C[C@@]2(COC)[C@H](O)C[C@H](OC)[C@@]34[C@@H]5C[C@@]6(O)[C@H](OC(=O)c7ccccc7)[C@H]5[C@@](OC(C)=O)([C@H]([C@@H](OC)[C@H]23)[C@H]14)[C@H](O)[C@@H]6OC | x | x | -7%
Cc1onc(-c2ccccc2Cl)c1C(=O)OCC(=O)c1ccc2c(c1)OCCO2 | x | u | 21%[10 µM]
CCN1CCN(c2ncnc3ccc(Br)cc23)CC1 | x | 7.1µM* | 15%[0.074 µM]
CN(C)c1ccc(C=C2C(=O)NC(=S)NC2=O)cc1[N+](=O)[O-] | 4% | 5% | -45%
C[N+]1(C)CCO[C@@](O)(c2ccc(-c3ccc([C@]4(O)C[N+](C)(C)CCO4)cc3)cc2)C1 | x | x | -5%[1.9 µM]
COc1ccc(O)c(C(C)(C)C)c1 | 1% | -1% | -7%
O=C(Nc1ccc(Oc2ccc(Cl)cc2)c(Cl)c1)c1cc(I)cc(I)c1O | x | 13µM* | -54%
CCc1cc2c(N3CCN(C)CC3)ncnc2s1 | -2% | u | 5%[10 µM]
O=C1NC(=O)C(=Cc2ccccc2Oc2ccc(F)cc2)C(=O)N1 | 4µM* | -19% | 7% | ERK pERK EGF=2%;cRaf kinase inh=-8;MEK1 kinase inh=u
C=C(C)CN1CC[C@]23c4c5ccc(O)c4O[C@H]2c2[nH]c4ccccc4c2C[C@@]3(O)C1C5 | 16µM* | x | x
CC(C)(C)c1cc(O)ccc1O | x | u | 32µM*!
COc1cc2c(cc1OC)-c1c(OC)c(OC)c(CO)c3c1[C@H](C2)N(C)CC3 | x | x | -8%
ClC1=C(Cl)C(Cl)=C(Cl)C1=C/C=C/c1ccccc1 | 11µM* | -31%[9.22 µM] | -82%[10 µM]
CN(C)C(=S)SC(=S)N(C)C | x | 3.2µM* | -97%
N[C@H](Cn1ccc(=O)[nH]c1=O)C(=O)O | x | x | -20%[1.9 µM]
CC(C)n1cc2c3c(cccc31)[C@@H]1C[C@H](C(=O)O[C@@H](C)[C@H](C)O)CN(C)[C@H]1C2 | x | x | -8%[1.9 µM]
Oc1cccc[c]1[Hg][Cl] | x | 8.9µM* | -99%
CC1C(=O)OC2C1CC[C@@]1(C)C=CC(=O)[C@@]3(C)O[C@@]213 (stereo partly specified) | 7% | x | 35µM*
O=C1NC(=O)N(c2ccccc2)C(=O)/C1=C\C=C\c1ccccc1 | u | 2%[9.22 µM] | -30%[10 µM]
CCCN1CCC[C@H](c2cccc(C#N)c2)C1 | x | x | 2%[1.9 µM]
CCC(=NCc1ccco1)c1c(O)n(C)c(=O)n(C)c1=O | -1%[57.5 µM] | 9%[9.22 µM] | 4%[10 µM]
SMILES | ERK EGF block | HttQ103 aggreg | HTT ATP protect | others
CCCCCn1c(=O)c(C(=O)Nc2ccncc2)c(O)c2ccccc21 | x | u | -10%
O=CN1C[C@H]2C[C@@H](C1)c1cccc(=O)n1C2 | x | x | 5%
Fc1ccccc1CNC1CN2CCC1CC2 (stereo unspecified) | -3% | x | x
COc1ccc(C[C@@H]2NC[C@H](O)[C@H]2OC(C)=O)cc1 | x | x | -75%
CC1=CC(=O)c2c(O)cccc2C1=O | 5.6µM*! | x | -18%[1.9 µM] | ERK pERK EGF=7.1µM*;cRaf kinase inh=u;MEK1 kinase inh=u
C=C1C/C(=C\C)C(=O)O[C@@H]2CCN3CC=C(COC(=O)[C@]1(C)O)[C@H]23 | x | x | -37%
